For five compounds, composite z-score and z-score results are on record in PubChem BioAssay.

Calls of active or inactive are those of the source.

Assay [1] is described as follows: binders of probe aFSTL3 on microarray, primary screen, stem cell growth factor project, biochemical, small-molecule microarray, fluorescence 635/667 (AID 1064).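 Also: measures binding of the biotinylated anti-FSTL3 antibody to printed compounds.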 Particulars: higher = more signal.
Assay [2] in a line: binders from COS7 lysate, DM2A8 probe, primary screen, torsin A project, cell lysate, small-molecule microarray, fluorescence 635/667 (AID 1065). Particulars: higher = more signal, COS7 lysate expressing mutant human TOR1A.
The nature of assay [3]: binders of probe aFGF2 on microarray, primary screen, stem cell growth factor project, biochemical, small-molecule microarray, fluorescence 635/667 (AID 1067).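 Also: measures binding of biotinylated aFGF2 protein to printed compounds on slides; z-score merges feature fluorescence and signal-to-noise across triplicate slides.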 Particulars: higher = more signal.
A short description of assay [4]: binders of probe aFGF10 on microarray, primary screen, stem cell growth factor project, biochemical, small-molecule microarray, fluorescence 635/667 (AID 1071).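 Also: score merges 667 nm spot intensity and signal to noise from triplicate slides.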 Particulars: higher = more signal.
In assay [5] the target is Neurogenic locus notch homolog protein 2 (Homo sapiens) (UniProt Q04721). The assay is described as follows: Notch2 binders on small-molecule microarrays, primary screen, biochemical, small-molecule microarray, 635 nm fluorescence, stem cell growth factors (AID 1073). The settings on record: Notch2 binding, higher = more signal.
Assay [6] concerns the target Pro-neuregulin-1, membrane-bound isoform (Homo sapiens) (UniProt Q02297). The assay is described as follows: NRG1 binders on small-molecule microarrays, primary screen, psychiatric disease protein project, biochemical, small-molecule microarray, fluorescence 635/667 (AID 1075).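 Also: score combines 667 nm spot fluorescence with signal to noise.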 Particulars: NRG1 binding, 635 nm fluorescence, higher = more signal.
The subject of assay [7] is Neuregulin-1 EGF-like domain. The assay is described as follows: binders of neuregulin-1 EGF-like domain, primary screen, biochemical, small-molecule microarray, 635 nm fluorescence (AID 1081).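 Also: binding of the protein to compounds printed on small-molecule microarray slides.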 Particulars: small-molecule microarray binding, higher = more signal.
Assay [8] can be described thus: FRG1 promoter luciferase signal modulators, primary screen, FRG1 inhibition for FSHD, cell-based, C2C12 myotubes, firefly/Renilla luciferase, luminescence (AID 1084). Particulars: higher = more signal, called active from +8 up or from −8 down.
Assay [9] in a line: binders of probe aFST on microarray, primary screen, stem cell growth factor project, biochemical, small-molecule microarray, fluorescence 635/667 (AID 1086).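 Also: score merges 667 nm fluorescence with signal-to-noise of each printed compound spot.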 The settings on record: higher = more signal.
Assay [10] in a line: binders of probe aHhip on microarray, primary screen, stem cell growth factor project, biochemical, small-molecule microarray, fluorescence 635/667 (AID 1087).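 Also: score merges spot fluorescence at 667nm with spot signal to noise ratio.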 Particulars: higher = more signal.
Assay [11] relates to PRMT1 (protein arginine N-methyltransferase 1). The assay is described as follows: PRMT1 binders on small-molecule microarrays, primary screen, biochemical, small-molecule microarray, 635 nm fluorescence (AID 1088).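 Also: binding of Prmt1 protein to compounds spotted on small-molecule microarray slides.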 Particulars: small-molecule microarray binding, higher = more signal.
Assay [12] in a line: yeast growth modulation, basal conditions, primary screen, YJM789 clinical isolate, OD600, 24 h (AID 1089).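 Also: growth of clinical yeast isolate S. cerevisiae YJM 789 seeded 1000 cells per well; test concentration not given here.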 The settings on record: S. cerevisiae YJM789 growth, higher = more signal, called active from +8 up or from −8 down.
Assay [13] is described as follows: fission yeast growth modulation, primary screen, strain 972, OD600, 24 h, no modulator (AID 1090).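 Also: basal condition with compound alone and no growth modifier present; test concentration not given here.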 The settings on record: S. pombe 972 growth, higher = more signal, called active from +8 up or from −8 down.
The nature of assay [14]: S. cerevisiae growth modulation with rapamycin, primary screen, strain BY4716, OD600, 96 h (AID 1091). Also: test concentration not given here. The settings on record: higher = more signal, called active from +8 up or from −8 down.
Assay [15] addresses Torsin-1A-interacting protein 2 (Homo sapiens) (UniProt Q8NFQ8). The assay can be described thus: LULL1 binders on small-molecule microarray, primary screen, cell lysate, human LULL1 lysate, 635/667 nm fluorescence (AID 1092).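 Also: probe is lysate of COS7 cells overexpressing human LULL1; score merges per-feature 667 nm fluorescence with signal-to-noise.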 Particulars: hLULL1 lysate binding, 635 nm fluorescence, higher = more signal.
Assay [16] can be described thus: E. coli growth modulation, two-sided OD650, primary screen, E. coli filamentation project, strain DRC41, 24 h (AID 1093).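 Also: MC1000 strain lacking acrAB efflux and sulA so SOS filamentation is blocked; test concentration not given here.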 Particulars: OD650, 24 h, higher = more signal, called active from +8 up or from −8 down.
A short description of assay [17]: small-molecule microarray binders of probe aLefty2, primary screen, biochemical, biotinylated probe, 635/667 nm fluorescence (AID 1094).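 Also: score merges spot fluorescence near 667 nm with spot signal-to-noise ratio.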 Particulars: higher = more signal.
Assay [18] relates to Noggin (protein binding on small-molecule microarray). The assay is described as follows: Noggin binders on small-molecule microarray, primary screen, biochemical, 635/667 nm fluorescence (AID 1095).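 Also: score merges 667 nm feature fluorescence with signal to noise over triplicate slides.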 Particulars: 635 nm fluorescence, higher = more signal.
In assay [19] the target is Neurogenic locus notch homolog protein 3 (Homo sapiens) (UniProt Q9UM47). The assay can be described thus: NOTCH3 binders on small-molecule microarray, primary screen, biochemical, 635/667 nm fluorescence (AID 1096). Particulars: NOTCH3 binding, 635 nm fluorescence, higher = more signal.
A short description of assay [20]: small-molecule microarray binders of probe aEGFR, primary screen, biochemical, biotinylated probe, 635/667 nm fluorescence (AID 1097).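 Also: probe is a biotinylated anti-EGFR antibody binding compounds printed on slides; score combines fluorescence near 667 nm and signal to noise of each spot.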 Particulars: higher = more signal.

Chain of Torsin-1A-interacting protein 2 (Homo sapiens) (Q8NFQ8 whole entry, looked up): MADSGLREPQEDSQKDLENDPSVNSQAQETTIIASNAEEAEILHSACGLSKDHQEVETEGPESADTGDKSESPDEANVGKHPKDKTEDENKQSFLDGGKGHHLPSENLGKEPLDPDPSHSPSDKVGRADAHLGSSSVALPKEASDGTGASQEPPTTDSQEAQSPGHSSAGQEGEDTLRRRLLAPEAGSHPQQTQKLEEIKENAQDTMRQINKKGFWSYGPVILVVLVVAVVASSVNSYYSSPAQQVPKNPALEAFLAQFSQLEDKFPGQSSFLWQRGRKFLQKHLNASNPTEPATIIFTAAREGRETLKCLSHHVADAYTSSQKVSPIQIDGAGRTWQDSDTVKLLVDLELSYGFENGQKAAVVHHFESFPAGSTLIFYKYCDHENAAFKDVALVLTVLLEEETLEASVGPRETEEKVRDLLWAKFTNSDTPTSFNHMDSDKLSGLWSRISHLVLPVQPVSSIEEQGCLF
Chain of Pro-neuregulin-1, membrane-bound isoform (Homo sapiens) (Q02297 whole entry, looked up, the tested form may be a part, canonical isoform): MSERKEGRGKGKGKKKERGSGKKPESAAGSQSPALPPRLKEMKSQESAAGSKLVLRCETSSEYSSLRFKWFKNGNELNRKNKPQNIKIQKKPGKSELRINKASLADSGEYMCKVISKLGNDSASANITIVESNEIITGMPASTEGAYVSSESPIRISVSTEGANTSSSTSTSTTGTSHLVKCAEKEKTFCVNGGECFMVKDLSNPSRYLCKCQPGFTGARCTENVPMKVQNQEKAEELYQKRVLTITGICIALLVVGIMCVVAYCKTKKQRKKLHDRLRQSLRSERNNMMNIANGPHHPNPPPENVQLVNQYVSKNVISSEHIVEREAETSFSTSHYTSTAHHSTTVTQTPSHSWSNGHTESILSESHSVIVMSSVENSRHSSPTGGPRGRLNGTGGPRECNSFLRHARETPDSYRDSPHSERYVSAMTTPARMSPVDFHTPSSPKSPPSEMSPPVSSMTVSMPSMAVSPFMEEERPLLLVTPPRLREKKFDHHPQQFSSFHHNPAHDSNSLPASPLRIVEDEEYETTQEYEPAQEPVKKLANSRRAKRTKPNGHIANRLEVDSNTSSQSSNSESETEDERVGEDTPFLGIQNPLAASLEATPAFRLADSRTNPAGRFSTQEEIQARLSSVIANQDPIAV
Chain of Neurogenic locus notch homolog protein 2 (Homo sapiens) (Q04721 whole entry, looked up, canonical isoform): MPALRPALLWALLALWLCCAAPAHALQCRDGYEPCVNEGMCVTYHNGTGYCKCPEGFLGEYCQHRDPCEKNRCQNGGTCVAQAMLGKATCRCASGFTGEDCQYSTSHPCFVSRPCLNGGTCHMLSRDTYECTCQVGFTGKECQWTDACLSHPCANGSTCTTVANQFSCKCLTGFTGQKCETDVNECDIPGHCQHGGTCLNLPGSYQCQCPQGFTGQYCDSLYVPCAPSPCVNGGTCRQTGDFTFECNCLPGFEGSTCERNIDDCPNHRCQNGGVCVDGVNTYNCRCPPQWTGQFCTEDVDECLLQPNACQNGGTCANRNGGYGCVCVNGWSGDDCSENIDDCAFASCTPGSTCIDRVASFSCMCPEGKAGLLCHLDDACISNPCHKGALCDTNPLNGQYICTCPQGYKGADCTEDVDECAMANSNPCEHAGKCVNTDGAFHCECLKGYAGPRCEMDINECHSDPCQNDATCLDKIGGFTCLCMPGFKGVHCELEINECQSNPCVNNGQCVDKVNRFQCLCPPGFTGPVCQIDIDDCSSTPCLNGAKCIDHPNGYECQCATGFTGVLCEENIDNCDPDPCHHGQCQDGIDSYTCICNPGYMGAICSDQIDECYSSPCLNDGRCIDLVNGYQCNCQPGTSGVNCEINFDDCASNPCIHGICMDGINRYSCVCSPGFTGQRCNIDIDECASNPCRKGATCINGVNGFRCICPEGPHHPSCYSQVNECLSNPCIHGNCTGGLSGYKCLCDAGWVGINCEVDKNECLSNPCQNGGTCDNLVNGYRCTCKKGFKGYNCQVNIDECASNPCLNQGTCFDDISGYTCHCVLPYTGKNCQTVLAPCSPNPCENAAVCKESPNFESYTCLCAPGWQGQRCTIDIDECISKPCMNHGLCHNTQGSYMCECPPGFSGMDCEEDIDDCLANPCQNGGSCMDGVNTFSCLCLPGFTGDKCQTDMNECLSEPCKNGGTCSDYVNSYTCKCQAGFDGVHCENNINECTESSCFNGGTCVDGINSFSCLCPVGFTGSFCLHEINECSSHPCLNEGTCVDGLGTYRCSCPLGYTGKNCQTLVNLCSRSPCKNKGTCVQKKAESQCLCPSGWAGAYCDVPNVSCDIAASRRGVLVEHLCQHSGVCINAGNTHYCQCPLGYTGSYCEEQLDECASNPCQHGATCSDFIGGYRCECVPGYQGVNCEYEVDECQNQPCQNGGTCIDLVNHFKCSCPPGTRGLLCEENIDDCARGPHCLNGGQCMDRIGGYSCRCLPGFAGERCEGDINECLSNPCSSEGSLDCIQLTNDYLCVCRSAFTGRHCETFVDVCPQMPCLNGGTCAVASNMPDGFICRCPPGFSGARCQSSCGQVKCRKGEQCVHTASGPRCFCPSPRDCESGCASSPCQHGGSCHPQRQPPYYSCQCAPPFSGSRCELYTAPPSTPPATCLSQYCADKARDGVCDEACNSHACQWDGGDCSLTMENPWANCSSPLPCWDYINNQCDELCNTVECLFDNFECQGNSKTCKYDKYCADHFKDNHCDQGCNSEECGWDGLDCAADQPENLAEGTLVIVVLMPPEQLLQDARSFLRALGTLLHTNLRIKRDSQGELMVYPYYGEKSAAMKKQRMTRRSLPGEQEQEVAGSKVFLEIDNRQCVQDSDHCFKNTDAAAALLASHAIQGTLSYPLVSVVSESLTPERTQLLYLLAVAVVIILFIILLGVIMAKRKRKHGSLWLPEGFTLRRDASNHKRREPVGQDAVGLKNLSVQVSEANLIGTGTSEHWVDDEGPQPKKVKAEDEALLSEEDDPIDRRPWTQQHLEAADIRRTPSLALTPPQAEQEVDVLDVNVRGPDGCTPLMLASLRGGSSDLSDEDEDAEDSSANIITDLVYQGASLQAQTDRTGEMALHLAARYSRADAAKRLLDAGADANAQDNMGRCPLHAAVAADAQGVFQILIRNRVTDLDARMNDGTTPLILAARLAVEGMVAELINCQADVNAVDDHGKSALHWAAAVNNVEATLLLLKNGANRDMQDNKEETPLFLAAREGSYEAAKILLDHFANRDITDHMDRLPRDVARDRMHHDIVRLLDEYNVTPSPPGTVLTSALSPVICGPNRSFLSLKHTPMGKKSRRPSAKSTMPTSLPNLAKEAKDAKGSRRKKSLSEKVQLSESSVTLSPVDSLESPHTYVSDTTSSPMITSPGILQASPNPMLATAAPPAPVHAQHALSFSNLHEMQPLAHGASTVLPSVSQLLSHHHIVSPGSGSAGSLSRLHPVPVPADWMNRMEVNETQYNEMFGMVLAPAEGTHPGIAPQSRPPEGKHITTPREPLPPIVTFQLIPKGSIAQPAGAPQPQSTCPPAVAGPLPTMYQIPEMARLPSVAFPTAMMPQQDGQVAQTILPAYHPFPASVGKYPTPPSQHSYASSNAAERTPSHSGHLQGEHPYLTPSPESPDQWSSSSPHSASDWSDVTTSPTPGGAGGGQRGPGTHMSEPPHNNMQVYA

For `COCCCNC(=O)[C@@]1(Cc2ccccc2CN=[N+]=[N-])COC(c2ccc(OCCCO)cc2)=N1`, the composite z-score in assay [1] is 1.14; in assay [2], 1.3; in [3], 0.302; in assay [4] it was 1.07; in [5], 1.28; in [6], 1.84. Further, the composite z-score was 1.28 in assay [7]; 0.934 in assay [9]; -0.277 in assay [10]; 1.54 in assay [11]; 3.17 in assay [15]; 0.374 in assay [17]. For the same compound, the composite z-score in assay [18] is -0.434; in assay [19], 0.964; in assay [20], 0.294. The z-score is -2.53 (inactive) in assay [8]; 1.14 (inactive) in assay [12]; -2.56 (inactive) in assay [13]; 0.0898 (inactive) in [14]; 2.36 (inactive) in [16].

Regarding `COC(=O)c1c2oc(c1C(=O)OC)C(=O)N[C@@H](C(C)C)Cn1nncc1C1(CCCCC1)NC(=O)N[C@H](CO)CC2`, the composite z-score in [1] was -0.07; in assay [2], 0.178; in assay [3], -0.129; in assay [4] it was 0.147; in assay [5], -0.294; in assay [6], 0.969. In addition, the composite z-score in assay [7] is 0.625; in [9] it was -0.103; in assay [10] it was 0.0373; in assay [11] it was -0.143; in assay [15], 2.02; in assay [17], -0.208. The composite z-score was -0.494 in assay [18], -0.373 in [19] and -0.144 in [20]. In addition, the z-score in [8] was -0.993 (inactive); in assay [12], 0.0957 (inactive); in assay [13], -0.99 (inactive); in assay [14], -0.787 (inactive); in assay [16], 2.28 (inactive).

On to `O=C1c2ccccc2[C@](Cc2ccccc2I)(C(=O)O)[C@H](c2ccc(CO)cc2)N1Cc1ccccc1Cl`, for which the composite z-score in assay [1] is 0.668; in assay [2], 0.651; in assay [3] it was -0.0301; in assay [4] it was 0.0635; in [5] it was 0.268; in assay [6], 0.955. The composite z-score was 0.819 in [7]; 0.43 in assay [9]; -0.0994 in assay [10]; 1.21 in assay [11]; 1.82 in assay [15]; 0.0678 in assay [17]. Moreover, the results for the composite z-score in [18], in [19] and in assay [20] were -0.168, 0.239 and -0.104, respectively. Also, the z-score in [8] is 0.17 (inactive); in [12], -0.818 (inactive); in assay [13] it was -1.53 (inactive); in [14] it was -1.19 (inactive); in assay [16], 1.13 (inactive).

Turning to `CCCCCN1CC=CC23O[C@@H]4/C=C\CCC(C)OC(=O)C4[C@H]2C(=O)N(CCCO)[C@@H]3C1=O` (stereo not given in full), the composite z-score in assay [1] was 0.499; in assay [2], 2.09; in assay [3], -0.128; in assay [4], -1.37; in [5] it was -1.28; in assay [6], 1.57. For the same compound, the composite z-score in [7] is 1.15; in assay [9], -0.61; in [10], -0.261; in assay [11], -0.418; in [15] it was 0.818; in [17], -0.441. Also, the composite z-score in assay [18] was -1.44; in [19] it was -1.17; in assay [20], -0.262. The z-score in assay [8] was 0.356 (inactive); in assay [12] it was -1.3 (inactive); in assay [13], -1.58 (inactive); in assay [14] it was -0.544 (inactive); in [16], 1.77 (inactive).

Consider `C=CCN1C(=O)[C@@]2(O[C@@H](CCn3cc(CCO)nn3)[C@H]([Si](C)(C)c3ccc(OC)cc3)[C@H]2C)c2cc(N3C(=O)c4cccc5cccc3c45)ccc21`, for which the composite z-score in [1] is -0.323; in assay [2] it was 0.749; in assay [3], -0.0839; in assay [4], 0.569; in assay [5] it was 0.705; in assay [6], 1.11. Further, the composite z-score was 0.813 in [7]; 0.42 in assay [9]; 0.142 in assay [10]; 0.949 in assay [11]; 0.875 in [15]; -0.0592 in assay [17]. Moreover, the values for the composite z-score in assay [18], in [19] and in assay [20] were 0.412, 1.07 and -0.0332, respectively. In addition, the z-score is -2.79 (inactive) in assay [8]; -0.309 (inactive) in assay [12]; 0.593 (inactive) in [13]; 13.5 (active) in assay [14]; 2.4 (inactive) in assay [16].
